In PubChem BioAssay:
The source made the active and inactive calls.

Assays:
[1] = binders of probe aFSTL3 on microarray, primary screen, stem cell growth factor project, biochemical, small-molecule microarray, fluorescence 635/667 (AID 1064); details: higher = more signal;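 note: measures binding of the biotinylated anti-FSTL3 antibody to printed compounds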
[2] = binders from COS7 lysate, DM2A8 probe, primary screen, torsin A project, cell lysate, small-molecule microarray, fluorescence 635/667 (AID 1065); details: higher = more signal, COS7 lysate expressing mutant human TOR1A
[3] = binders of probe aFGF2 on microarray, primary screen, stem cell growth factor project, biochemical, small-molecule microarray, fluorescence 635/667 (AID 1067); details: higher = more signal;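 note: measures binding of biotinylated aFGF2 protein to printed compounds on slides; z-score merges feature fluorescence and signal-to-noise across triplicate slides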
[4] = binders of probe aFGF10 on microarray, primary screen, stem cell growth factor project, biochemical, small-molecule microarray, fluorescence 635/667 (AID 1071); details: higher = more signal;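 note: score merges 667 nm spot intensity and signal to noise from triplicate slides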
[5] = target: Neurogenic locus notch homolog protein 2 (Homo sapiens) (UniProt Q04721); assay: Notch2 binders on small-molecule microarrays, primary screen, biochemical, small-molecule microarray, 635 nm fluorescence, stem cell growth factors (AID 1073); details: Notch2 binding, higher = more signal
[6] = target: Pro-neuregulin-1, membrane-bound isoform (Homo sapiens) (UniProt Q02297); assay: NRG1 binders on small-molecule microarrays, primary screen, psychiatric disease protein project, biochemical, small-molecule microarray, fluorescence 635/667 (AID 1075); details: NRG1 binding, 635 nm fluorescence, higher = more signal;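 note: score combines 667 nm spot fluorescence with signal to noise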
[7] = test system: Neuregulin-1 EGF-like domain; assay: binders of neuregulin-1 EGF-like domain, primary screen, biochemical, small-molecule microarray, 635 nm fluorescence (AID 1081); details: small-molecule microarray binding, higher = more signal;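 note: binding of the protein to compounds printed on small-molecule microarray slides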
[8] = FRG1 promoter luciferase signal modulators, primary screen, FRG1 inhibition for FSHD, cell-based, C2C12 myotubes, firefly/Renilla luciferase, luminescence (AID 1084); details: higher = more signal, called active from +8 up or from −8 down
[9] = binders of probe aFST on microarray, primary screen, stem cell growth factor project, biochemical, small-molecule microarray, fluorescence 635/667 (AID 1086); details: higher = more signal;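 note: score merges 667 nm fluorescence with signal-to-noise of each printed compound spot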
[10] = binders of probe aHhip on microarray, primary screen, stem cell growth factor project, biochemical, small-molecule microarray, fluorescence 635/667 (AID 1087); details: higher = more signal;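 note: score merges spot fluorescence at 667nm with spot signal to noise ratio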

Sequence of Pro-neuregulin-1, membrane-bound isoform (Homo sapiens) (Q02297 whole entry, looked up, the tested form may be a part, canonical isoform): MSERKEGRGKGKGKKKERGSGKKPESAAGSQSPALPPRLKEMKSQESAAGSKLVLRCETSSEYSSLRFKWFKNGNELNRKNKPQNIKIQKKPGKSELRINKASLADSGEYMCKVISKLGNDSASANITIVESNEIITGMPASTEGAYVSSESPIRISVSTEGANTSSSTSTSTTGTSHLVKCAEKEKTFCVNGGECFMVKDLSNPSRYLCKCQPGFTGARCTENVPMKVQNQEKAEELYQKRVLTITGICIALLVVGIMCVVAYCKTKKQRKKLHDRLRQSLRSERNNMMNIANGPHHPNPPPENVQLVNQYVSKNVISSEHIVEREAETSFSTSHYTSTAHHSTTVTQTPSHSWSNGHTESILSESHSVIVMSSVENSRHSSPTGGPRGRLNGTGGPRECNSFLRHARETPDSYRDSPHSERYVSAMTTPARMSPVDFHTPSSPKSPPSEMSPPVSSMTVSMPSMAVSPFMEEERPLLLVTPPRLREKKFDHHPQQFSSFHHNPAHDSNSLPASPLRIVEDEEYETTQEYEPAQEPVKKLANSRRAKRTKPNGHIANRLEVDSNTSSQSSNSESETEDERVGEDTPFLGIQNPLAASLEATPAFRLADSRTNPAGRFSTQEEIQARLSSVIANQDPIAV
Sequence of Neurogenic locus notch homolog protein 2 (Homo sapiens) (Q04721 whole entry, looked up, canonical isoform): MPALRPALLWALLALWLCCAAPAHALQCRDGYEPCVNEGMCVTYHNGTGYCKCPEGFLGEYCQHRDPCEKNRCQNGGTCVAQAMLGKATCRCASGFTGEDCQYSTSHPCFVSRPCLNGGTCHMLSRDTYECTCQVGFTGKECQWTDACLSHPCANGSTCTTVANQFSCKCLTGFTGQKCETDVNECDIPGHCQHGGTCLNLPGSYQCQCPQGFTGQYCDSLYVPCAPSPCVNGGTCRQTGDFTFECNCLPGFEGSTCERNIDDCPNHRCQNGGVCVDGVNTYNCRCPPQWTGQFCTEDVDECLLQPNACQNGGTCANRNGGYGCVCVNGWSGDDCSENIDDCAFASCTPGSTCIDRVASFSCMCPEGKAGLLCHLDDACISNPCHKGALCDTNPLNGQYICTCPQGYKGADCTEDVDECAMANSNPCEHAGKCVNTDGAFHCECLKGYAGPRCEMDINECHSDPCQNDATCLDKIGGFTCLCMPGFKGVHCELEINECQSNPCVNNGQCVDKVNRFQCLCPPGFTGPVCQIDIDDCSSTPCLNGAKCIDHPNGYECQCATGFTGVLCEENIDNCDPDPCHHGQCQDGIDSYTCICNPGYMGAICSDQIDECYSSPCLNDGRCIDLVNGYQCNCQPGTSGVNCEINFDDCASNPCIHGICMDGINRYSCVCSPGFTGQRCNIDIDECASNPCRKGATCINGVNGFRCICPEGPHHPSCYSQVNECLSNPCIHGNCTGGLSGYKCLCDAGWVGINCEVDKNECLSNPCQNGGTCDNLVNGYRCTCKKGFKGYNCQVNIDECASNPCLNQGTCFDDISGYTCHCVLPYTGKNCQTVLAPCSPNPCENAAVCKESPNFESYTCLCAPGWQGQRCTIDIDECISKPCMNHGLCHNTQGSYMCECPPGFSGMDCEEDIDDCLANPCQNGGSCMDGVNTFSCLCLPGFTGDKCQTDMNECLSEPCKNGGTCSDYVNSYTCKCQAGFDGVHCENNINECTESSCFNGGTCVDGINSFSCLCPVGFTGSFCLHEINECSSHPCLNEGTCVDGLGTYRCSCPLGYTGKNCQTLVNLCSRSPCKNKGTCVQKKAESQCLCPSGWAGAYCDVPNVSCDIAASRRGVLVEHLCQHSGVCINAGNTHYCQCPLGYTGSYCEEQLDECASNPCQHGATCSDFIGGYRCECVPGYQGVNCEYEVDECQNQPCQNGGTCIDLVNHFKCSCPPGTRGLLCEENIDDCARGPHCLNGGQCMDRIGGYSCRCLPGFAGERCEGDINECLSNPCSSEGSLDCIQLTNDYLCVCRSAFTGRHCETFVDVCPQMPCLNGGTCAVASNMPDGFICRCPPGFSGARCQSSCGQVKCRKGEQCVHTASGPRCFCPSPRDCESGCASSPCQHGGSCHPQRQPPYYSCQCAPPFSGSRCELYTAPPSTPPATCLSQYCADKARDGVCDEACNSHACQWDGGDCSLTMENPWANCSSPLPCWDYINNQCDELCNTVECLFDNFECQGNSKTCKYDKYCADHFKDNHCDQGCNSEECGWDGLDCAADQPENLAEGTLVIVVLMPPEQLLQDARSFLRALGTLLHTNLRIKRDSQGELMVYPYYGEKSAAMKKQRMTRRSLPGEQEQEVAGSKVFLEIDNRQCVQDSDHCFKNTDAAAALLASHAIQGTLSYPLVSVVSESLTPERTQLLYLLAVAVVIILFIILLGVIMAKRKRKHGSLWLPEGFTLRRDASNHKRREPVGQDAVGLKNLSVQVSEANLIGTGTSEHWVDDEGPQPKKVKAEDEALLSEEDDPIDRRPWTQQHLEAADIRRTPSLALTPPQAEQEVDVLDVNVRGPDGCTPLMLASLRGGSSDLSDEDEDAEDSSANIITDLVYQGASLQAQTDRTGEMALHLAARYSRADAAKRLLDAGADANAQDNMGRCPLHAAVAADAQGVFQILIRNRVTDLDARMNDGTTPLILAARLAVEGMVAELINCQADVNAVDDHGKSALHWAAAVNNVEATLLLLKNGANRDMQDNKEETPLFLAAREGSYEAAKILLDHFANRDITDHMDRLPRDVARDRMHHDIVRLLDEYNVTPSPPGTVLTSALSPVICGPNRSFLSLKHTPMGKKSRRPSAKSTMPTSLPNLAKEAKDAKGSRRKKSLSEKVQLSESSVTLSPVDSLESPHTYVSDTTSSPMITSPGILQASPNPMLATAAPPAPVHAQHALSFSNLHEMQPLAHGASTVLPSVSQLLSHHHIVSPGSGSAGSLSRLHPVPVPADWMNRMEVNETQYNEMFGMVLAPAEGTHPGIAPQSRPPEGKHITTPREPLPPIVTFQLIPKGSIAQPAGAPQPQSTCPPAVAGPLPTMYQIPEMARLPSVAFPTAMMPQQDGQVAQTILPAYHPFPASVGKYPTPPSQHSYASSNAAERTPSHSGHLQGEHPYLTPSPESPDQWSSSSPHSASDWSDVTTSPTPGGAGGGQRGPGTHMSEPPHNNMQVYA

| SMILES | composite z-score [1] | composite z-score [2] | composite z-score [3] | composite z-score [4] | composite z-score [5] | composite z-score [6] | composite z-score [7] | z-score [8] | composite z-score [9] | composite z-score [10] |
| --- | --- | --- | --- | --- | --- | --- | --- | --- | --- | --- |
| CCCN1C(=O)[C@]2(Cc3ccccc31)N=C(c1ccc(OCCCO)cc1)O[C@@H]2c1ccccc1 | 0.552 | 0.176 | 0.0732 | -0.139 | 0.118 | 1.3 | 1.23 | -1.9 (inactive) | 0.311 | 0.22 |
| CN(C)C(=O)[C@]1(Cc2ccccc2CN=[N+]=[N-])N=C(c2ccc(OCCCO)cc2)O[C@@H]1c1ccccc1 | 0.168 | -0.242 | 0.0577 | 0.863 | 0.666 | 1.62 | 0.96 | -3.49 (inactive) | 0.694 | -0.0618 |
| COc1ccc([Si](C)(C)[C@@H]2[C@@H](CCO)O[C@]3(C(=O)N(Cc4cccc(NC(=O)[C@H](C)O)c4)c4ccccc43)[C@H]2C)cc1 | -0.328 | 0.263 | -0.053 | 1.23 | 0.487 | 1.07 | 1.14 | -3.53 (inactive) | 0.146 | -0.249 |
| COCCOC(=O)N1C(=O)[C@@]2(c3cc(C#CC4=CCCCC4)ccc31)[C@H](c1ccccc1OCCO)N1[C@H](c3ccccc3)[C@H](c3ccccc3)OC(=O)[C@H]1[C@@H]2C(=O)N1CCN(c2ncccn2)CC1 | -0.463 | 0.434 | -0.0536 | 0.538 | 1.07 | 0.373 | 1.13 | -0.624 (inactive) | 0.469 | -0.321 |
| CC(C)c1ccc(NN2C(C(O)c3ccc(F)cc3)C=CC3C(=O)N(c4ccccc4)C(=O)C32)cc1 (stereo not given) | -0.26 | 0.25 | 0.187 | 1 | 1.55 | 1.28 | 1.04 | -0.38 (inactive) | 1.25 | -0.118 |
| CC(CO)N1C(=O)[C@@H]2[C@H]3C(=O)OCC=C[C@H]3OC23C=CCN(Cn2nnc4ccccc42)C(=O)[C@@H]13 (stereo not given in full) | 0.12 | -0.699 | -0.207 | -0.729 | -1 | 1.88 | 0.694 | 0.246 (inactive) | -0.391 | -0.0994 |
| O=C(NCc1ccc(F)cc1)[C@H]1C[C@H]2C(=O)NCC(=O)N2[C@H]1c1ccc(O)cc1 | 0.505 | 0.6 | -0.0224 | -0.162 | -0.336 | 0.964 | 1.3 | -0.428 (inactive) | 0.101 | 0.12 |
| Cc1cc(C)c(C(O)C2C=CC3C(=O)N(c4ccccc4)C(=O)C3N2Nc2ccccc2F)c(C)c1 (stereo not given) | -0.0327 | -0.437 | -0.01 | -0.0495 | 0.565 | 1.07 | 1.09 | 0.717 (inactive) | 0.439 | 0.0854 |
| COCCOC(=O)N1C(=O)[C@@]2(c3cc(C#CC4(O)CCCCCC4)ccc31)[C@H](C(=O)Nc1nc3ccccc3s1)[C@H]1C(=O)O[C@H](c3ccccc3)[C@H](c3ccccc3)N1[C@@H]2c1ccc(O)cc1 | -0.304 | 0.442 | -0.0202 | 0.539 | 1.24 | 1.46 | 1.2 | 0.21 (inactive) | 1.47 | 0.107 |
| [N-]=[N+]=Nc1ccccc1C[C@@]1(C(=O)N2CCOCC2)N=C(c2ccc(OCCCO)cc2)O[C@@H]1c1ccccc1 | -0.4 | -0.121 | 0.0324 | 1.11 | 1.3 | 1.06 | 1.18 | -3.93 (inactive) | 1.71 | -0.112 |
| Cc1ccc(S[C@]2(C(=O)NC(C)C)CC(=O)N(Cc3cc(C(F)(F)F)cc(C(F)(F)F)c3)[C@@H]2c2ccc(CO)cc2)cc1 | 0.0795 | -0.662 | -0.145 | -0.898 | -1.08 | 0.624 | 0.644 | 0.237 (inactive) | -0.803 | -0.236 |
| COCCOC(=O)N1C(=O)[C@@]2(c3cc(C#CC4=CCCCC4)ccc31)[C@H](c1ccccc1OCCO)N1[C@H](c3ccccc3)[C@H](c3ccccc3)OC(=O)[C@H]1[C@@H]2C(=O)NC[C@H](O)c1ccccc1 | -0.223 | 0.123 | -0.0817 | 0.345 | 1.07 | 0.298 | 1.23 | 0.204 (inactive) | 0.635 | 0.115 |
| CC1=C2[C@@H](CCc3ccccc3)OB(O)C[C@@H]2[C@@H]2C(=O)N(C)C(=O)[C@@H]2C1 | -0.366 | -0.19 | -0.104 | 0.496 | 0.849 | 1.09 | -0.0884 | 1.26 (inactive) | 0.438 | -0.171 |
| O=C1CS(=O)(=O)C(c2cccc([N+](=O)[O-])c2)N1c1ccccc1 (stereo not given) | 0.63 | 1.79 | 0.467 | 0.446 | 0.936 | 1.66 | 1.19 | -0.997 (inactive) | 0.822 | 1.56 |
| CC[C@@H]1O[Si](C(C)C)(C(C)C)c2c1cc(-c1cc(C)c(OC)c(C)c1)nc2-c1ccc(Oc2ccccc2)cc1 | -0.119 | -0.259 | -0.0881 | -0.0323 | 0.0131 | 0.437 | -0.595 | 0.838 (inactive) | -0.0965 | 0.0808 |
